Data reported in PubChem BioAssay (NCATS).
Inconclusive results are not listed. The source made the active and inactive calls. Unless noted, calls come from the whole dose curve; as a rule, active = well fitted curve in either direction with a large enough effect (not every such curve was filed as active); inconclusive = small, poorly fitted or top-dose-only effect, or another doubt; inactive = flat fitted curve, though single readings scatter.

Experiments:
[1] = AP1 Signaling Pathway (AID 357); conditions: ME-180 (cervical carcinoma) AP-1-bla reporter, EGF-induced, beta-lactamase ratio, 5 h; at 17.2 µM (top of the series) unless noted;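 note: ME-180 reporter cells stimulated with EGF at its EC50 level; % is set by controls: 0 for no effect and ±100 for the full control effect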
Outline: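 Cells are seeded overnight, exposed to compound titrations and an EC50 level of EGF for 5 hours at 37 °C, then loaded with CCF4 dye for 2.5 hours. Beta-lactamase activity under the AP-1 element is read as a blue/green ratio.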

[2] = NFAT Signaling Pathway (AID 444); conditions: Jurkat NFAT-bla M1, carbachol, beta-lactamase ratio, 5 h; at 17.2 µM (top of the series) unless noted;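 note: carbachol stimulus at about its EC50 of 1 µM final; % is set by controls: 0 for no effect and ±100 for the full control effect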
Outline: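 Jurkat cells with NFAT-driven β-lactamase reporter and co-expressed M1 receptor, stimulated with carbachol (final 1 uM, ~EC50), compound titration, 5 h at 37 °C. CCF4 loaded 1 h at RT; 460/530 nm ratio gave %activity and AC50.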

[3] = Stat Signaling Pathway (AID 446);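 note: ME-180 cervical cancer cells given 40 pM IL-6 alongside compound; SIE-controlled beta-lactamase reporter measured as 460/530 nm FRET emission ratio; % is set by controls: 0 for no effect and ±100 for the full control effect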
Outline: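 Normalization used AC90 stimulation (300 pM IL-6) and AC90 inhibition (125 nM pan-JAK inhibitor at 40 pM IL-6). The underlying signal is SIE-driven beta-lactamase in ME-180 cells after 5 h IL-6 exposure with compound.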

[4] = biological target: Glucocorticoid receptor (Homo sapiens) (UniProt P04150); experiment: GR-GFP Redistribution (AID 450;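 active = compounds whose dose series gives a full or clear partial fitted curve of increased nuclear translocation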; note: potency is the fitted concentration of half-maximal effect); conditions: U2OS GR-GFP nuclear translocation, laser cytometry, 2 h
Sequence of Glucocorticoid receptor (Homo sapiens) (P04150 whole entry, looked up): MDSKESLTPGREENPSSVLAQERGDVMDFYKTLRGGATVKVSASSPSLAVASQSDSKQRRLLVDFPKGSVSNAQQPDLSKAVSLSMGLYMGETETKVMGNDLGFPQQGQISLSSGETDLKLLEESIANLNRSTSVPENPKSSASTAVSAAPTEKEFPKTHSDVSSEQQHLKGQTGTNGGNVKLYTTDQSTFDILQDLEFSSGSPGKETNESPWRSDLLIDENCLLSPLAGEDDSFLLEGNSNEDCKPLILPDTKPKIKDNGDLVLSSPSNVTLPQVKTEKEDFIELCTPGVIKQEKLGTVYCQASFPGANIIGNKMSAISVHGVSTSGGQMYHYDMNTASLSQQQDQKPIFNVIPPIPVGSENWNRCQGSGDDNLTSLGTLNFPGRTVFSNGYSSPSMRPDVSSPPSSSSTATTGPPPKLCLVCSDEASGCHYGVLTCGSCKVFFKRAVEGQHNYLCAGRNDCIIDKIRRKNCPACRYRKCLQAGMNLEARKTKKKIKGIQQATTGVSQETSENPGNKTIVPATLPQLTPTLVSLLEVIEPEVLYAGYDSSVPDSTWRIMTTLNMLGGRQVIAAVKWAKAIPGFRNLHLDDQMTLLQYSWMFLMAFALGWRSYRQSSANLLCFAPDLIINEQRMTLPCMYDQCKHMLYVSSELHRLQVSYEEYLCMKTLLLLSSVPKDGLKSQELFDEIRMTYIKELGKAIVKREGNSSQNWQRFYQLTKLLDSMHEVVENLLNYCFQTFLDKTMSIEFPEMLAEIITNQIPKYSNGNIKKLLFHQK

O=C1c2ccccc2C(=O)N1Cc1nc2ccccc2c(=O)n1-c1cccnc1
inactive: activity change, negative = inhibition [1] 24% | activity change, negative = inhibition [2] -3.03% | outcome [3] | Potency [4] > 20.6 µM

CCCc1nc2ccccc2c(=O)n1-c1ccccc1OC
inactive: activity change, negative = inhibition [1] -13.4% | activity change, negative = inhibition [2] 1.18% | outcome [3] | Potency [4] > 20.6 µM

O=c1[nH]c(=O)n(C2CCCCC2)c(O)c1C=NCCCn1ccnc1
inactive: activity change, negative = inhibition [1] 0.159% | activity change, negative = inhibition [2] -4.42% | outcome [3] | Potency [4] > 20.6 µM

CCCCCCn1c(O)c(C=NCCN2CCCCC2)c(=O)[nH]c1=O
inactive: activity change, negative = inhibition [1] 10.2% | activity change, negative = inhibition [2] 4.87% | outcome [3] | Potency [4] > 20.6 µM

C=CCn1c(O)c(C=NCCN(C)C)c(=O)[nH]c1=O
inactive: activity change, negative = inhibition [1] 1.63% | activity change, negative = inhibition [2] -6.46% | outcome [3] | Potency [4] > 20.6 µM

O=c1[nH]c(=O)n(Cc2ccco2)c(O)c1C=NCCCn1ccnc1
inactive: activity change, negative = inhibition [1] 10% | activity change, negative = inhibition [2] -8.42% | outcome [3] | Potency [4] > 20.6 µM

CCN(CC)c1ccc(N=Cc2c(O)n(-c3ccccc3C)c(=O)[nH]c2=O)cc1
inactive: activity change, negative = inhibition [1] -21.6% | activity change, negative = inhibition [2] -29.8% | outcome [3] | Potency [4] > 20.6 µM

O=c1[nH]c(=O)n(CCc2ccccc2)c(O)c1C=NCCCn1ccnc1
inactive: activity change, negative = inhibition [1] -11% | activity change, negative = inhibition [2] -27.5% | outcome [3] | Potency [4] > 20.6 µM

CN1CCc2nc(SCC(=O)OC(C)(C)C)c(C#N)cc2C1
inactive: activity change, negative = inhibition [1] -5.69% | activity change, negative = inhibition [2] -15.8% | outcome [3] | Potency [4] > 20.6 µM

CC(=O)[C@@]1(O)CC[C@H]2[C@@H]3CC=C4C[C@@H](O)CC[C@]4(C)[C@H]3CC[C@@]21C
inactive: activity change, negative = inhibition [1] 0.531% | activity change, negative = inhibition [2] 10.8% | outcome [3] | Potency [4] > 20.6 µM

CCCCc1nc2ccccc2c(=O)n1-c1ccccc1O
inactive: activity change, negative = inhibition [1] -4.36% | activity change, negative = inhibition [2] -4.7% | outcome [3] | Potency [4] > 20.6 µM

OCCOCC#CCN1CCOCC1
inactive: activity change, negative = inhibition [1] 12.1% | activity change, negative = inhibition [2] -4.14% | outcome [3] | Potency [4] > 20.6 µM
